Compound activity (PubChem BioAssay)
G9a block: qHTS Assay for Inhibitors of Histone Lysine Methyltransferase G9a; Histone-lysine N-methyltransferase EHMT2 (Homo sapiens), Q96KQ7; G9a H3K9 monomethylation, AlphaScreen, 2 h; Potency, µM (highest dose often 102 µM), for the others: at the highest dose activity, negative = inhibition, hits mostly inhibitors; 8.8% of 350,000 active; AID 504332, 2011; also: % is scaled to controls: 0 for no effect and ±100 for the full control effect; nearly all actives have a fitted effect of over 75% in size
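AlphaScreen read-out: biotin-H3K9 peptide (500 nM) methylation by 20 nM enzyme with 20 uM SAM, 2 h at room temperature after 15 min compound preincubation; anti-monomethyl H3K9 antibody plus donor/acceptor beads, 10 min dark.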
JMJD2A Tudor inh: qHTS Assay for Inhibitors of JMJD2A-Tudor Domain | Lysine-specific demethylase 4A (Homo sapiens), O75164 | AlphaScreen JMJD2A-Tudor / H3K4me3 peptide binding | Potency, µM (top dose mostly 114 µM), inactives show at the highest dose activity change, negative = inhibition, hits mostly inhibitors | 4.4% of 390,000 active | AID 504339, 2011; also: % is scaled to controls: 0 for no effect and ±100 for the full control effect; nearly all actives have a fitted effect of over 50% in size
Target sequence (O75164 whole entry, looked up, the tested form may be a part): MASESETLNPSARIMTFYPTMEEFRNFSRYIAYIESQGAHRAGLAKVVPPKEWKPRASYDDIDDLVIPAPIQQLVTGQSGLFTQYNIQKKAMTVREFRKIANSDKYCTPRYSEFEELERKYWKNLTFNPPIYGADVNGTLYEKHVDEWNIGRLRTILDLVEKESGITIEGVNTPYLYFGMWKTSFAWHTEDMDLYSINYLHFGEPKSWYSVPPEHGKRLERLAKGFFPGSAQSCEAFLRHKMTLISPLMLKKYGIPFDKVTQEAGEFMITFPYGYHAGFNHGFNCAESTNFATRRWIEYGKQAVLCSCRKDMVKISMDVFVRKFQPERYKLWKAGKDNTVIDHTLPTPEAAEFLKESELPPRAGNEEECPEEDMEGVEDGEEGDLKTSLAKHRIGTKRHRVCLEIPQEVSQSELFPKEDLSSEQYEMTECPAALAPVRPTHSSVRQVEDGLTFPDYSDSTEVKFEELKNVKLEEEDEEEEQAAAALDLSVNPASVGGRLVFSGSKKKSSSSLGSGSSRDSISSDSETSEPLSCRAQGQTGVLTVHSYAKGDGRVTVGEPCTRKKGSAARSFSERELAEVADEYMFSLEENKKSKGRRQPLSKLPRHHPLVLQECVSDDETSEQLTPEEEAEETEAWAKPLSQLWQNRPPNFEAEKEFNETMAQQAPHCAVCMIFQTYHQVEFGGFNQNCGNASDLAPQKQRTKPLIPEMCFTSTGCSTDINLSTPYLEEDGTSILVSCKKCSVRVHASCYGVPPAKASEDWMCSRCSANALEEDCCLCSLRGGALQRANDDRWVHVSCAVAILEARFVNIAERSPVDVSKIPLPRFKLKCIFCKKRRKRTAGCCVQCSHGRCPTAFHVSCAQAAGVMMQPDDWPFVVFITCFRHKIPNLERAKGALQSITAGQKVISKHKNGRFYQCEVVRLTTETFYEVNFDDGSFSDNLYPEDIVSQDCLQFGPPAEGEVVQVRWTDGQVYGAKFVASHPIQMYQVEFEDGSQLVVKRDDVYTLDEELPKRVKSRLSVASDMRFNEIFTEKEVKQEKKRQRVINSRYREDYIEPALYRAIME
BAZ2B inh: qHTS Assay for Inhibitors of BAZ2B | Bromodomain adjacent to zinc finger domain protein 2B (Homo sapiens), Q9UIF8 | AlphaScreen BAZ2B-H3K14Ac peptide displacement | Potency, µM (highest dose often 114 µM), inactives show at the highest dose activity change, negative = inhibition, most hits filed as inhibitors | 4.4% of 360,000 active; also: % is scaled to controls: 0 for no effect and ±100 for the full control effect; nearly all actives have a fitted effect of over 60% in size
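AlphaScreen luminescence quantifies BAZ2B engagement of H3K14Ac peptide; the protein and biotinylated peptide are both at 50 nM final, buffer PBS pH 7.4 with 0.01% Tween-20, all steps at room temperature.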
HP1b chromo inh: HTS for Inhibitors of HP1-beta Chromodomain Interactions with Methylated Histone Tails; Chromobox protein homolog 1 (Homo sapiens), P83916; AlphaScreen HP1-beta / biotin-H3K9me3 peptide binding; Potency, µM (titrated, usually from 114 µM), for inactives: at the top dose activity change, negative = inhibition, usual class: inhibitors; 0.56% of 390,000 active; AID 540317, 2011; also: nearly all actives have a fitted effect of over 70% in size
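Compound inhibition of the preformed complex between 50 nM HP1-beta and 50 nM biotinylated H3K9me3 peptide was read by AlphaScreen. Buffer was PBS pH 7.4 with 0.01% Tween-20. Incubations ran 30 min at room temperature, with 10 ug/mL donor/acceptor beads.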
L3MBTL1 inh: qHTS Assay for the Inhibitors of L3MBTL1; 0.66% of 230,000 active; AlphaScreen L3MBTL1–H3K9me1 peptide binding; Potency, µM (series often up to 57.1 µM), without a hit: top-dose activity, negative = inhibition, most hits filed as inhibitors; Lethal(3)malignant brain tumor-like protein 1 (Homo sapiens), Q9Y468; AID 485360, 2010; also: % is scaled to controls: 0 for no effect and ±100 for the full control effect; nearly all actives have a fitted effect of over 60% in size
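Read-out is AlphaScreen signal from streptavidin donor and nickel chelate acceptor beads (10 ug/mL final each) bridging L3MBTL1 (50 nM) and biotinylated K9-monomethylated H3(1-15) peptide (75 nM), after 30 min compound exposure at room temperature.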
The depositor's hits bear a star; ? = inconclusive; nt = no result given; [ ] = dose if it differs, or a comment. The list is not random: actives were taken first. Their share in the collection is about 11%. Calls follow the shape of the dose curve; as a rule, active = well fitted inhibition curve with a large enough effect; inconclusive = small, poorly fitted or top-dose-only effect; inactive = no such curve, though single readings can be large or run the other way. Potency is read from the fitted curve at half-maximal effect.

SMILES	G9a block	JMJD2A Tudor inh	BAZ2B inh	HP1b chromo inh	L3MBTL1 inh
CCn1cc(C(=O)NCc2ccc(Cl)cc2)c(=O)c2cc(S(=O)(=O)N(C)C3CCCCC3)ccc21	-9%[59 µM]	-22%	nt	8%	nt
COc1ccc(Cn2nnnc2C(c2cc3ccc(OC)cc3[nH]c2=O)N2CCCCCC2)cc1 (stereo not given)	8.9µM*	-28%	9%	29%	-2%
CCN1C(=O)/C(=C2/C=Cc3ccccc3N2CC)SC1=S	13µM*	11µM*	7.9µM*	?	nt
Cn1c(=O)c(C(=O)COC(=O)c2cc(-c3ccccc3)nc3ccccc23)c(N)n(Cc2ccccc2)c1=O	79µM*	nt	?	nt	-2%
CCOc1c(Br)cc(CNc2ccc3c(c2)OCCO3)cc1OC	3.2µM*	50µM*	35µM*	-81%	nt
CC(=O)N1CCC2(CC1)C/C(=N\NC(=S)Nc1ccccc1C)c1cc(O)ccc1O2	32µM*	?	-31%	?	nt
Cc1cccc(NC(=O)CSc2nc3c(sc4ccccc43)c(=O)n2CCCC(=O)NC2CCCC2)c1	6%[59 µM]	3%	1%[57.1 µM]	44%	nt
COc1cccc(-c2cc(CC3(O)CCN(CCCc4ccccc4)CC3)on2)c1	27%	-15%	-33%	16%	-7%
COC(=O)[C@]1(C)N[C@H](CN(C)C(C)=O)[C@@H]2C(=O)N(C)C(=O)[C@@H]21	nt	-22%	nt	17%	1%
CCOc1ccc(/C=C2/SC(=S)N(CCC(=O)Nc3ccc(C(=O)O)cc3)C2=O)cc1	16µM*	10µM*	32µM*	35µM*	nt
Nc1nc(Sc2c([N+](=O)[O-])cc(C(F)(F)F)cc2[N+](=O)[O-])n[nH]1	nt	-21%	-3%	40%	5%
O=C(NCc1ccccc1)c1ccc2nc(-c3ccco3)c(-c3ccco3)nc2c1	1.8µM*	20µM*	50µM*	-94%	nt
Cc1ccc(OCCCCN2CCCCC2)c(C)c1	-11%	-9%	0%	36%	-1%
CCc1nn(CC(=O)NCCCN2CCc3ccccc3C2)c(=O)c2cc3sccc3n12	45µM*	-32%	-30%	34%	?
COc1cc([N+](=O)[O-])ccc1NC(=S)Nn1cnnc1	10µM*	-33%	?	?	nt
Nc1nonc1-c1nc2ccccc2n1CC(=O)N/N=C/c1ccc(-c2cccc(C(=O)O)c2)o1	7.9µM*	40µM*	20µM*	50µM*	?
O=C(CN1CCN(c2ccc(O)cc2)CC1)Nc1ccc(SC(F)F)cc1	2.2µM*	?	?	-34%	-1%
Cc1ccc(-c2onc(C)c2C)cc1S(=O)(=O)NCc1cccs1	20%[59 µM]	-8%	-14%	89%	nt
COC(=O)C(CCSC)NC(=O)c1cc2c(n(-c3ccc(C)cc3)c1=O)CCCC2=O (stereo not given)	0.56µM*	-9%	50µM*	27%[57 µM]	?
Cc1ccc(S(=O)(=O)N2CCN(c3nc(-c4cscn4)nc4ccccc34)CC2)cc1	nt	?	nt	23%	nt
COc1ccccc1/C=C/c1nc(C#N)c(NCc2ccccc2)o1	?	-1%	-34%	19%	nt
Cc1ccc(OC(=O)CSc2nnc(-c3ccc4c(c3)OCO4)o2)c(C)c1	-24%[59 µM]	-10%	-3%	37%	nt
O=C(O)Cc1csc(NC(=O)CSc2cccc(C(=O)O)n2)n1	nt	89µM*	-39%	-18%	nt
O=c1c(-c2ccc(Cl)cc2)[n+]([O-])c2ccccc2n1O	11µM*	25µM*	?	-8%	-4%
Fc1cccc(/C=N/n2c(C3CCCCC3)n[nH]c2=S)c1	?	-14%	18%	28%	nt
O=C(CSc1nnc(-c2ccco2)c(-c2ccco2)n1)c1ccccc1	7%	45µM*	-1%	?	-2%
COc1ccc(-c2nc(SCC(=O)Nc3ccc4c(c3)OCCO4)c(-c3ccc(C)cc3)[nH]2)cc1OC	-11%[59 µM]	?	-23%	2%	nt
CCOC(=O)c1sc(NCCNc2nc(C)c(C(=O)OCC)s2)nc1C	50µM*	50µM*	-12%	8%	5%
